Measurements taken from PubChem BioAssay (EPA / NIEHS).
Calls of active or inactive are those of the source. Rule for the calls: active = hit-call score of the fitted dose curve at least 0.9, where 1 is the maximum; inactive = score below 0.9.

What was measured:
[1] = ATG_ERE_CIS: Attagene CIS-FACTORIAL HepG2 Assay for Estrogen Response Element (ERE) (AID 2282940); details: HepG2 ERE cis-reporter, Attagene RNA transcript; actives raise or lower the signal
In short: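 Readout: reporter mRNA induction by RT-PCR, FAM-labelled primer extension, HpaI digestion and capillary electrophoresis, 24 h after dosing transfected HepG2 cells. Endogenous transcription factors act on cis-element-regulated reporters. Gain or loss fitted against DMSO.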

[2] = ATG_Ets_CIS: Attagene CIS-FACTORIAL HepG2 Assay for human Erythroblast Transformation Specific (ETS) (AID 2282941); details: HepG2 ETS cis-reporter transcription, actives raise or lower the signal
In short: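 After transient cis-reporter transfection, HepG2 cells receive test chemical for 24 h. Reporter mRNA levels, measured by RT-PCR and capillary electrophoresis fluorescence, are analysed bidirectionally relative to the DMSO baseline.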

[3] = molecular target: Hepatocyte nuclear factor 3-beta (Homo sapiens) (UniProt Q9Y261); experiment: ATG_FoxA2_CIS: Attagene CIS-FACTORIAL HepG2 Assay for human Forkhead box A2 (FOXA2) (AID 2282942); details: HepG2 cis-reporter transcription factor activity, 24 h; actives raise or lower the signal
Chain of Hepatocyte nuclear factor 3-beta (Homo sapiens) (Q9Y261 whole entry, looked up): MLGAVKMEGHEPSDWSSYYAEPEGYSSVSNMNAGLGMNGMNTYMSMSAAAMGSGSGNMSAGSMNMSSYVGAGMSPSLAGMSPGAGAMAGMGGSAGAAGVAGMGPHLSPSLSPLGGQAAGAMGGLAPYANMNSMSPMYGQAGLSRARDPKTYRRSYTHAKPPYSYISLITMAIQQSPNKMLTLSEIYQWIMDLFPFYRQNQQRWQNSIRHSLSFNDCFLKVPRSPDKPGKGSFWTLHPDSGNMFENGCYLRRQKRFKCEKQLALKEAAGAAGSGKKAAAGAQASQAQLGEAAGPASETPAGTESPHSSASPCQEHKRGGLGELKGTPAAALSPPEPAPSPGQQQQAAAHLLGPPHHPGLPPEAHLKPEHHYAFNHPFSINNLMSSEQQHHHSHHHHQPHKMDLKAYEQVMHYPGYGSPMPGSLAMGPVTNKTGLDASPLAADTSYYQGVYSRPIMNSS
In short: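 Transient MRTU transfection of HepG2 liver cells; 24 h treatment; total RNA → oligo(dT) RT → PCR → FAM primer extension → HpaI cut → CE. Bidirectional fit vs DMSO.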

[4] = ATG_FoxO_CIS: Attagene CIS-FACTORIAL HepG2 Assay for human Forkhead box O (FoxO) (AID 2282943); details: HepG2 Attagene cis-reporter, FoxO element, mRNA; actives raise or lower the signal
In short: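 Human hepatoma HepG2 cells carry transiently introduced reporter transcription units controlled by cis promoter elements. Chemical treatment lasted 24 h, and mRNA signal was compared with DMSO.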

[5] = ATG_GATA_CIS: Attagene CIS-FACTORIAL HepG2 Assay for human GATA Binding Protein (AID 2282944); details: HepG2 GATA cis-element reporter, Attagene multiplex mRNA; actives raise or lower the signal
In short: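 Read-out: fluorescent reporter mRNA fragments resolved by capillary electrophoresis after RT-PCR. Human liver HepG2 cells carried transiently transfected cis-regulated reporter constructs; chemicals incubated 24 h; gain or loss of signal fitted relative to DMSO.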

[6] = ATG_GLI_CIS: Attagene CIS-FACTORIAL HepG2 Assay for human Zinc Finger Protein GLI1 (AID 2282945); details: HepG2, Attagene cis-factorial reporter mRNA, GLI element; actives raise or lower the signal
In short: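 Bidirectional curve fits relative to DMSO, using reporter mRNA levels from RT-PCR plus capillary electrophoresis. Cells were HepG2 transiently carrying cis-regulated reporter constructs, harvested 24 h after dosing.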

[7] = ATG_ISRE_CIS: Attagene CIS-FACTORIAL HepG2 Assay for human Interferon Regulatory Factor 1 (IRF1) binding to an Interferon-Stimulated Response Element (ISRE) (AID 2282948); details: HepG2 ISRE cis-reporter (Attagene), mRNA transcription readout; actives raise or lower the signal
In short: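 Quantitation relies on labelled RT-PCR fragments separated by capillary electrophoresis. Human HepG2 cells bearing cis-promoter reporter constructs were treated 24 h; DMSO served as baseline for bidirectional fitting.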

[8] = ATG_M_32_CIS: Attagene CIS-FACTORIAL HepG2 Assay for M32 Transcription Factor (Internal Marker) (AID 2282949); details: HepG2 Attagene cis-factorial M32 reporter, mRNA; actives raise or lower the signal;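 note: background control marker of the multiplexed CIS panel rather than a real target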
In short: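 Fluorescent capillary electrophoresis peaks of HpaI-digested, FAM-labelled RT-PCR reporter products give the signal. Source: transiently transfected human liver HepG2 cells, 24 h after chemical dosing; bidirectional fitting against DMSO.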

[9] = ATG_M_06_CIS: Attagene CIS-FACTORIAL HepG2 Assay for M06 Transcription Factor (Internal Marker) (AID 2282950); details: HepG2 Attagene CIS-FACTORIAL M06 internal marker reporter; actives raise or lower the signal
In short: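 Terse: HepG2, transient MRTU transfection (FuGene 6), 24 h dosing; total RNA, oligo(dT) RT, PCR, FAM label, HpaI cut, capillary electrophoresis; bidirectional fit vs DMSO baseline; background-control endpoint.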

[10] = molecular target: Hypoxia-inducible factor 1-alpha (Homo sapiens) (UniProt Q16665); experiment: ATG_HIF1a_CIS: Attagene CIS-FACTORIAL HepG2 Assay for human Hypoxia Inducible Factor 1 (HIF1A) (AID 2282951); details: HepG2 Attagene cis-factorial HIF1a reporter transcription; actives raise or lower the signal
Chain of Hypoxia-inducible factor 1-alpha (Homo sapiens) (Q16665 whole entry, looked up, the tested form may be a part): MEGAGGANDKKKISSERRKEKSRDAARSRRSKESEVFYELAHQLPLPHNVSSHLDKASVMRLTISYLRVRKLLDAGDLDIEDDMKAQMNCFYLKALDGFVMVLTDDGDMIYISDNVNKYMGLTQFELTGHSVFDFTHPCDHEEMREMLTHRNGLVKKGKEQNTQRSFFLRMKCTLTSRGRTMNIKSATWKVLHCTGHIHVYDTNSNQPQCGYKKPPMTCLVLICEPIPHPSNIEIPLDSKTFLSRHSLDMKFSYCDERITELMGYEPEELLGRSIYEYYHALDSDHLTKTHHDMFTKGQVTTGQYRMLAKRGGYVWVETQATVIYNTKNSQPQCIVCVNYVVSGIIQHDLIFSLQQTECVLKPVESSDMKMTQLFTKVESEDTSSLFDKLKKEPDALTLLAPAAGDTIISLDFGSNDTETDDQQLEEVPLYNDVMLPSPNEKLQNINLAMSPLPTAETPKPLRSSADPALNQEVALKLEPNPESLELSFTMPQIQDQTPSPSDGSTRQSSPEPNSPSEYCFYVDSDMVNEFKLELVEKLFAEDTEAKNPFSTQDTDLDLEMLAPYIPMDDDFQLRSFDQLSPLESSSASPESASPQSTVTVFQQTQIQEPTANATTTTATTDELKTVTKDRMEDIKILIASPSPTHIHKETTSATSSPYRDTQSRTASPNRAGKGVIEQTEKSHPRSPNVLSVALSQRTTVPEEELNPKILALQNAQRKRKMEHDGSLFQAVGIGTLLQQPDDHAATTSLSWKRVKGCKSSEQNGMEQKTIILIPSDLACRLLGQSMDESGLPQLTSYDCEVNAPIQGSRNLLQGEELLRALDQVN
In short: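 Transient MRTU transfection of human HepG2 liver cells, 24 h compound treatment, then total RNA isolation, oligo(dT) reverse transcription, PCR amplification, fluorescent labelling and capillary electrophoresis of reporter fragments. Gain or loss relative to DMSO.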

[11] = molecular target: Hepatocyte nuclear factor 6 (Homo sapiens) (UniProt Q9UBC0); experiment: ATG_HNF6_CIS: Attagene CIS-FACTORIAL HepG2 Assay for human Hepatocyte Nuclear Factor 6 (HNF6) (AID 2282952); details: HepG2 Attagene cis-factorial HNF6 reporter transcription; actives raise or lower the signal
Chain of Hepatocyte nuclear factor 6 (Homo sapiens) (Q9UBC0 whole entry, looked up): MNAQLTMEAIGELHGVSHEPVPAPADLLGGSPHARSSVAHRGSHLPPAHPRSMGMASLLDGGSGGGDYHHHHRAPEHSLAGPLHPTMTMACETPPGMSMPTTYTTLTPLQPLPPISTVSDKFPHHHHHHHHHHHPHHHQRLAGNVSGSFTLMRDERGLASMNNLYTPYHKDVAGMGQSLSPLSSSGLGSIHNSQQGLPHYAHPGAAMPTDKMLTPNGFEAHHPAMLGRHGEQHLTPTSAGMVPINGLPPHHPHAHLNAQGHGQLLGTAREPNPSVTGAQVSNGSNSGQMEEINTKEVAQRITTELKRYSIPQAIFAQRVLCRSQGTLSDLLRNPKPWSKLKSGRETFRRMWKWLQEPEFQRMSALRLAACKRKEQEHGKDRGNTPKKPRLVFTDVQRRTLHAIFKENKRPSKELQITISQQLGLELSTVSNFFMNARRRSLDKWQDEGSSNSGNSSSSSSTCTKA
In short: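 Cells are HepG2 carrying transiently transfected cis-promoter reporter units. Treatment lasts 24 h, after which reporter transcripts are reverse-transcribed, amplified, FAM-labelled and sized by capillary electrophoresis. DMSO serves as baseline.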

[12] = molecular target: Heat shock factor protein 1 (Homo sapiens) (UniProt Q00613); experiment: ATG_HSE_CIS: Attagene CIS-FACTORIAL HepG2 Assay for human Heat Shock Transcription Factor 1 (HSE) (AID 2282953); details: HepG2 HSE cis-reporter, Attagene RNA transcription; actives raise or lower the signal
Chain of Heat shock factor protein 1 (Homo sapiens) (Q00613 whole entry, looked up, the tested form may be a part): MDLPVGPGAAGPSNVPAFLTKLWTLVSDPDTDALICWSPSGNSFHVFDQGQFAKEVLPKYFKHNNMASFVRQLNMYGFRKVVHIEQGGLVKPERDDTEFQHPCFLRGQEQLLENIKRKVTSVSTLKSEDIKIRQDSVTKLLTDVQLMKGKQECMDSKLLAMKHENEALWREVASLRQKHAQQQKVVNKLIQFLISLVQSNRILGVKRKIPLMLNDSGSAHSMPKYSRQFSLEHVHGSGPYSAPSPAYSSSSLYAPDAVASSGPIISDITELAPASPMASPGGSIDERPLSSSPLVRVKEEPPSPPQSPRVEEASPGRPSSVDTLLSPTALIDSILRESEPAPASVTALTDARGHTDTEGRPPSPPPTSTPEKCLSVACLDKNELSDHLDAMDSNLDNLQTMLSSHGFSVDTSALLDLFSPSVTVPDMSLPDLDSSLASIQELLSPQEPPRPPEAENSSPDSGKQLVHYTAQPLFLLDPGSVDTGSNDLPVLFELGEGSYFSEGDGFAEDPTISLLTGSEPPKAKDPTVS
In short: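 Read-out: fluorescence of reporter-specific RT-PCR fragments separated by capillary electrophoresis. HepG2 carrying transfected cis-element reporter units; 24 h dosing; activity fitted in both directions relative to DMSO baseline.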

[13] = ATG_PBREM_CIS: Attagene CIS-FACTORIAL HepG2 Assay for human Phenobarbital-responsive Enhancer Module (PBREM) (AID 2282955); details: HepG2 PBREM cis-reporter, Attagene multiplexed transcription; actives raise or lower the signal
In short: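 Endogenous transcription factors in human liver HepG2 cells drive a PBREM cis-element reporter, whose transcript level after 24 h treatment is quantified by RT-PCR with capillary electrophoresis; activity fitted in both directions against DMSO.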

[14] = molecular target: Paired box protein Pax-6 (Homo sapiens) (UniProt P26367); experiment: ATG_Pax6_CIS: Attagene CIS-FACTORIAL HepG2 Assay for human Paired Box 6 (PAX6) (AID 2282956); details: HepG2 CIS-FACTORIAL PAX6 reporter transcription, RNA readout; actives raise or lower the signal
Chain of Paired box protein Pax-6 (Homo sapiens) (P26367 whole entry, looked up): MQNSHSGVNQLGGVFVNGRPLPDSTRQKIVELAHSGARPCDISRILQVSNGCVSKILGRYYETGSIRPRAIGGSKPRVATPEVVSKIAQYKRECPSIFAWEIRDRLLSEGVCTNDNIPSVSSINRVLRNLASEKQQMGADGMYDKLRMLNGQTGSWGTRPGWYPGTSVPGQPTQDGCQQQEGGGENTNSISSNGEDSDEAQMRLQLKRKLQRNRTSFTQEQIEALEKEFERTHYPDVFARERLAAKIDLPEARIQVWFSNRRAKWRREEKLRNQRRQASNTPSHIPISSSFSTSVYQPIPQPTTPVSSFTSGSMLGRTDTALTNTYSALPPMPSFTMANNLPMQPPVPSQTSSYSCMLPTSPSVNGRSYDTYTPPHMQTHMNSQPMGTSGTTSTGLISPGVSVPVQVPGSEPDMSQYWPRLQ
In short: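 After twenty-four hours of chemical exposure, transfected HepG2 cells are harvested for RNA. Cis-promoter reporter transcripts are amplified, fluorescently labelled and sized by capillary electrophoresis, with gain and loss of signal scored against DMSO.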

[15] = ATG_PPRE_CIS: Attagene CIS-FACTORIAL HepG2 Assay for human Peroxisome Proliferator-activated Response Element (PPRE) (AID 2282958); details: HepG2 PPRE cis-element reporter, Attagene transcription factor profiling; actives raise or lower the signal
In short: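 HepG2, transient MRTU transfection (cis promoter elements, endogenous TFs). 24 h dosing. RNA → oligo(dT) RT → PCR → 6-FAM primer extension → HpaI digest → CE. Bidirectional fit vs DMSO.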

[16] = ATG_RORE_CIS: Attagene CIS-FACTORIAL HepG2 Assay for human RAR-related Orphan Receptor Element (RORE) (AID 2282959); details: HepG2 Attagene cis-factorial RORE reporter, mRNA; actives raise or lower the signal
In short: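 Transient MRTU transfection of human HepG2 liver cells (FuGene 6); 24 h compound exposure; TriZol RNA, oligo(dT) RT, PCR, FAM labeling, HpaI cut, CE fragment analysis. DMSO = negative control/baseline.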

[17] = molecular target: Bile acid receptor (Homo sapiens) (UniProt Q96RI1); experiment: ATG_IR1_CIS: Attagene CIS-FACTORIAL HepG2 Assay for human Nuclear Receptor Subfamily 1 Group H Member 4 (NR1H4), IR1 submotif (AID 2282946); details: IR1 reporter transcription, actives raise or lower the signal
Chain of Bile acid receptor (Homo sapiens) (Q96RI1 whole entry, looked up, the tested form may be a part): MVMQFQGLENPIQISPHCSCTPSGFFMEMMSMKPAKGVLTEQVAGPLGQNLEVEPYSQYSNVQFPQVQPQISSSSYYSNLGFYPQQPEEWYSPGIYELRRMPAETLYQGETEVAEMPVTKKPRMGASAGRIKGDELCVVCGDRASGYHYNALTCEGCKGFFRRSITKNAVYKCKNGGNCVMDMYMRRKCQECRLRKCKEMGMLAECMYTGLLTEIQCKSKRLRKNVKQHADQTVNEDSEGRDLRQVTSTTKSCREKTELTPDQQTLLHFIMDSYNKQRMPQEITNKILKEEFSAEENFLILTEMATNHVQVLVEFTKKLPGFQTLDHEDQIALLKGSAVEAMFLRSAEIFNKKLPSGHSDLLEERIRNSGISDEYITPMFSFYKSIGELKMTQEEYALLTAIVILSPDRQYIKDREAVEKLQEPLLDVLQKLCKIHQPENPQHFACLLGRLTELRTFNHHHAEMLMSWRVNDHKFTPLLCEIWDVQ
In short: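 Cells (human HepG2) carry transiently transfected cis-promoter reporter transcription units. Compounds are incubated 24 h, total RNA is reverse-transcribed and amplified, and labelled fragments are resolved by capillary electrophoresis. Curves use DMSO as baseline.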

[18] = ATG_GRE_CIS: Attagene CIS-FACTORIAL HepG2 Assay for human Glucocorticoid Response Elements (GRE) (AID 2282947); details: HepG2 GRE cis-reporter, Attagene multiplex mRNA; actives raise or lower the signal
In short: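 Transient MRTU transfection of human HepG2 liver cells; cis-regulated reporters report endogenous factors. 24 h dosing → RNA isolation → RT-PCR → 6-FAM primer extension → HpaI cut → CE fragment analysis. Bidirectional fit, DMSO negative control.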

[19] = ATG_MRE_CIS: Attagene CIS-FACTORIAL HepG2 Assay for human Metal Responsive Element (MRE) (AID 2282954); details: HepG2 MRE cis-reporter transcription, Attagene multiplex; actives raise or lower the signal
In short: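 Transient MRTU transfection of HepG2 (FuGene 6); 24 h dosing; total RNA → oligo(dT) RT, PCR, 6-FAM primer extension, HpaI cut, CE. Bidirectional fit vs DMSO.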

[20] = ATG_PXRE_CIS: Attagene CIS-FACTORIAL HepG2 Assay for human Pregnane X Receptor Element (PXRE) (AID 2282957); details: HepG2 Attagene CIS-FACTORIAL PXRE reporter, mRNA; actives raise or lower the signal
In short: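 Multiplexed cis-reporter assay in transiently transfected human HepG2 cells; 24 h chemical exposure. Reporter transcripts quantified by RT-PCR with fluorescent labeling and capillary electrophoresis.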

Measured: AC50

CCC(C)(C#N)N=NC(C)(C#N)CC (stereo unspecified)
not listed: [17] | [18] | [19] | [20]
inactive: all other assays above

CCCCCCCCCCBr
active: [20] 27.7 µM
not listed: [4] | [9] | [13] | [15]
inactive: all other assays above

C=C(C)C(=O)OCCCCOC(=O)C(=C)C
not listed: [4] | [17]
inactive: all other assays above

CC(C)(C)c1cc([N+](=O)[O-])cc(C(C)(C)C)c1O
active: [2] 52.1 µM | [19] 42.4 µM | [13] 2.52 µM | [20] 4.23 µM | [15] 12.8 µM | [16] 28.7 µM
not listed: [4] | [18]
inactive: all other assays above

Cc1cc(Cl)ccc1OC(C)C(=O)O (stereo unspecified)
active: [15] 68.4 µM
not listed: [17] | [18]
inactive: all other assays above

CC(c1ccccc1)(c1ccc(O)cc1)c1ccc(O)cc1
active: [1] 0.181 µM | [2] 20.1 µM | [17] 15.6 µM | [7] 19.3 µM | [12] 17.7 µM | [14] 17.8 µM | [20] 2.92 µM
not listed: [4] | [13] | [19]
inactive: all other assays above

Oc1c(Br)cc(Br)cc1Br
active: [1] 24.9 µM | [19] 78.7 µM | [13] 20.9 µM | [20] 5.82 µM | [15] 51.2 µM | [16] 40.6 µM
not listed: [17] | [18]
inactive: all other assays above

c1ccc(-c2cccc(-c3ccccc3)c2)cc1
active: [1] 26.4 µM | [20] 11.3 µM
not listed: [13] | [15] | [17] | [18] | [19]
inactive: all other assays above

CCOP(=O)(OCC)SCCSCC
active: [20] 57.2 µM
not listed: [13] | [15] | [17] | [18]
inactive: all other assays above

C=CCOC(F)(C(F)(F)F)C(F)(F)F
not listed: [4]
inactive: all other assays above

CCN(CCO)CCO
active: [20] 27.2 µM
not listed: [9] | [17]
inactive: all other assays above

O=C=Nc1ccc(Cl)cc1
active: [4] 162 µM
not listed: [9] | [17] | [18]
inactive: all other assays above

CC(C)(C#N)N=NC(C)(C)C#N
active: [20] 79.6 µM
not listed: [9] | [17]
inactive: all other assays above

O=S(=O)(C(Cl)(Cl)Cl)C(Cl)(Cl)Cl
active: [6] 19.3 µM | [7] 16.4 µM | [12] 7.93 µM | [19] 16.5 µM | [14] 16 µM | [20] 11.1 µM
not listed: [9] | [16] | [17]
inactive: all other assays above
